# Sampled rows, rich in hits. Any-hit rate of the full collection: about 2.3%.
# Nrf2 ARE act – activators of Nrf2 (ARE) signaling. Potency, µM (series often up to 46.1 µM), for inactives: at the top dose activation, actives largely listed as activators. AREc32 ARE-luciferase reporter (MCF7-derived line), luminescence, 24 h. AID 624171. actives 0.31% (n = 410,000); note: potency is the fitted concentration of half-maximal effect; % of control where 0% means no effect; nearly all actives have a fitted effect of over 65% in size
#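 Each well held 1000 AREc32 cells, which were incubated with compound for 24 hr at 37 deg C after overnight attachment, and ARE reporter activity was quantified by firefly luciferase luminescence.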
# IL2 activator – activates IL-2 in a cell-based reporter assay; IL-2 activation reporter assay, cell-based qHTS; stimulated with anti-CD3/CD4/CD28 beads; in transgenic mouse T cells; activation, % (series mostly up to about 46 µM); actives 0.065% (n = 360,000); AID 652025; in the data active = activation above about 50%; inconclusive = mostly about 30% to 49%; note: 0% is about no effect
#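 Unstimulated transgenic mouse T cells preincubated 60 min with compound, then stimulated with anti-CD3/anti-CD4-coated beads plus anti-CD28 for 18 h at 37 degrees C. IL-2 response read as EGFP and DsRed fluorescence by plate cytometry.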
# Nrf2 inh – Nrf2 pathway inhibition | Potency, µM (top dose mostly 46 µM), for inactives: at the highest dose activity change, negative = inhibition, usual class: inhibitors | A549 ARE-Fluc reporter, luciferase luminescence, 18-24 h | actives 2.1% (n = 360,000); note: potency is the fitted concentration of half-maximal effect; % is set by controls: 0 for no effect and ±100 for the full control effect; nearly all actives have a fitted effect of over 60% in size
#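 Cells were seeded and rested 2 h, then exposed to compounds for 18-24 h. CellTiter-Fluor was read first as a viability measure. BugLite was added 15 min before the final luminescent read of ARE-luciferase activity in A549 cells.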
# A549 viability – kills or reduces viability of A549 cells in Nrf2 counter-screen. actives 0.16% (n = 390,000). Potency, µM (highest dose often 46 µM), for inactives: top-dose activity change, negative = cytotoxicity, most hits filed as inhibitors. AID 504648. A549 ARE-Fluc cells, CellTiter-Fluor viability, 18-24 h; note: potency is the fitted concentration of half-maximal effect; % is set by controls: 0 for no effect and ±100 for the full control effect
#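 A549 ARE-Fluc cells in 5% FBS OPTI-MEM, 5000 cells/well, rested 2 h then exposed to compounds in concentration-response for 18-24 h at 37 °C. Viability by CellTiter-Fluor fluorescence (Ex 405/Em 525) after 30 min; luciferase luminescence (BugLite, 15 min, RT) read afterwards.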
# Starred values were filed as active, the others as inactive; ? = inconclusive; . = no result shown; [ ] = remark or other dose. Unless noted, calls come from the whole dose curve; as a rule, active = well fitted curve in the direction sought with a large enough effect; inconclusive = small, poorly fitted or top-dose-only effect, or another doubt; inactive = no such curve, though single readings can be large; an effect the other way counts as inactive or inconclusive.
SMILES,Nrf2 ARE act,IL2 activator,Nrf2 inh,A549 viability
CN(c1ccc(C(=O)Nc2ccc(S(=O)(=O)N3CCCC3)cc2)cc1)S(C)(=O)=O,0%,0,9.2µM*,-26%
CCOC(=O)c1c(C)nc(-c2ccccc2)nc1N,13µM*,-3,?,-15%
Cc1ccc(-c2nnc(N3CCN(c4ccccn4)CC3)c3ccccc23)cc1,0%,-1,23µM*,?
CN(CC(=O)NCc1ccccc1)S(=O)(=O)c1ccc2[nH]c3c(c2c1)CCCC3,5%,.,-19%,-4%
Cn1ncc2c(O/N=C(\N)c3ccc(C(C)(C)C)cc3)ncnc21,-2%,-4,18µM*,16µM*
O=C(N/N=C/C(Br)=C/c1ccccc1)c1n[nH]c2c1CCC2,22µM*,0,-10%,-8%
Cc1ccc(C(=O)O)cc1-c1ccc(/C=C2\SC(=O)N(CC(=O)Nc3ccccc3)C2=O)o1,0%,0,0%,0%
COc1ccc(OC)c(NCc2cccn2-c2nnc(N3CCCCC3)s2)c1,0%,.,?,-17%
COc1ccc(-c2nnc(SC)o2)c(OC)c1,8%,-2,?,0%
CC(=O)Nc1ccc(S(=O)(=O)Nc2ccc3nc(C)sc3c2)cc1,1%,0,16µM*,-15%
CCC1(C)Cc2c(sc3nc(SC)n(Cc4ccccc4)c(=O)c23)CO1 (stereo not given),1%,1,?,3%
CCCN(CCC)C(=O)c1nn(C)c2c1CSc1ccccc1-2,0%,.,26%,9%
C=CCOc1ccccc1CN(C(=O)CCl)c1ccc2c(c1)OCO2,22µM*,-4,4%,2%
Cn1c(/C=C/c2ccc(Br)cc2)c([N+](=O)[O-])c(=O)n(C)c1=O,3%,-6,21µM*,?
N#Cc1c(N)n(CCNC(=O)c2ccc(Cl)cc2)c2nc3ccccc3nc12,0%,1,9.2µM*,10%
CC(=O)CSc1nnc2cc(C)c3cc(C)cc(C)c3n12,4%,.,-16%,-3%
Cc1ccccc1-n1nc(CSc2nc3ccccc3[nH]2)c(-c2ccccc2)c1N,0%,-1,23µM*,-27%
CCOC(=O)c1[nH]c(C)c(CCC(=O)N2CCN(c3cccc(C)c3C)CC2)c1C,-1%,.,.,-20%
Cn1c(C(=O)NCc2cccc(F)c2)cc2cc(S(=O)(=O)N3CCCCC3)ccc21,0%,.,.,-7%
Cc1ccc(NC(=O)N2CCN(Cc3ccc4c(c3)OCO4)CC2)cc1,2%,-1,?,?
O=c1c2c(-c3cccs3)csc2ncn1/N=C/c1ccc(OC(F)F)cc1,3%,-2,9.2µM*,?
O=C(N/N=C/c1ccc(OC(F)F)cc1OC(F)F)c1ccc(Br)cc1,3%,1,16%,1%
O=C(Nc1nnc(SCc2ccc(F)cc2)s1)C1Cc2ccccc2CN1C(=O)c1ccco1 (stereo not given),4%,-1,16µM*,?
Cc1c(Cl)cccc1NS(=O)(=O)c1cc2c(cc1F)NC(=O)CC2,.,.,?,-3%
COc1ccc(OC)c(-c2nnc3n2N=C(c2c(OC)cccc2OC)CS3)c1,.,.,11%,2%
SMILES,Nrf2 ARE act,IL2 activator,Nrf2 inh,A549 viability
O=C(NCCC1=CCCCC1)c1coc(=O)c(Br)c1,13µM*,-5,?,-28%
CN(Cc1ccc(Cl)c(Cl)c1)C(=O)C1=CC=CN2CCS(=O)(=O)N=C12,0%,1,8.2µM*,-4%
O=C(NCc1ccco1)c1cc(S(=O)(=O)N2CCOCC2)c(Cl)cc1Cl,0%,-5,18µM*,?
CCCc1nnc(NC(=O)c2c(O)c3cccc4c3n(c2=O)CC4)s1,0%,-4,-21%,-17%
Cc1csc(NC(=O)/C=C/c2ccco2)n1,1.8µM*,0,?,-4%
Cc1cc(N2CCN(S(=O)(=O)c3ccc(Cl)cc3)CC2)c2ccccc2n1,0%,0,21µM*,-22%
O=S(=O)(c1ccc(F)c(F)c1)N1CCN(CCc2ccccc2)CC1,4%,1,23µM*,0%
O=C1N/C(=N\N=C\c2ccc3ncccc3c2)SC1Cc1ccc(SC(F)F)cc1 (stereo not given),4%,-3,?,-23%
O=C(Nc1nc2ccccc2n1CCN1CCOCC1)c1ccccc1,-1%,-1,0%,-1%
CCCCCCCCCCn1ccc(=N)cc1,2%,-1,15µM*,-28%
CCOCCCNC(=O)NC(CCC(C)C)c1c(-n2cccc2)sc2c1CCN(C)C2 (stereo not given),0%,.,?,-2%
O=C(N/N=C/c1ccccc1)c1ccc2c(c1)OCO2,-1%,1,1%,-2%
COc1ccc(-c2nnn(CC(=O)N3CCN(c4ccc(F)cc4)CC3)n2)cc1,0%,1,11%,2%
COc1ccccc1CNc1ccc(-c2nc(C(C)C)no2)cc1[N+](=O)[O-],-1%,.,?,-6%
COc1cc(OC)cc(C(=O)Nc2ccc(NC(=O)c3ccco3)c(Cl)c2)c1,0%,0,26µM*,?
CCOC(=O)c1ccc(Nc2ncnc3c2cnn3C)cc1,0%,-5,-3%,-1%
Cc1cc(/C=N/n2c(COc3ccccc3C)nc3ccccc3c2=O)c(O)c([N+](=O)[O-])c1,3%,0,8.2µM*,?
COc1cc2[nH]c(=O)n(Cc3ccc(C(=O)NCc4ccccc4)cc3)c(=O)c2cc1OC,-1%,.,-16%[9.27 µM],0%
Cc1cc2c(s1)c1cnn(Cc3ccc(Br)cc3F)c(=O)c1n2C,.,.,14%,-1%
COc1ccccc1N(CC(=O)Nc1ccccc1F)S(C)(=O)=O,-1%,.,-1%,-6%
COC(=O)c1ccccc1NC(=O)CSc1nc2ccsc2c(=O)n1CCC(C)C,-1%,.,.,0%
CCCn1c2c(c(O)c(C(=O)Nc3nccs3)c1=O)CCCC2,3%,0,?,-2%
O=C(Nc1ccc(OC(F)(F)F)cc1)NC1COc2ccccc2C1 (stereo not given),0%,.,.,7%

# Source: PubChem
